# Measurements reported in PubChem BioAssay (NCATS).
# Results filed as inconclusive are left out. Values without a mark were called inactive. Calls of active or inactive are those of the source. The call rests on the fitted dose curve.
# Assay: S16 Schwann cell PMP22 intronic element beta-lactamase assay (AID 624044); further: nearly all actives have a fitted effect of over 15% in size
# Conditions: S16 rat Schwann cells, PMP22 element beta-lactamase FRET, 24 h; ratio activity, negative = inhibition: at 38.3 µM (top of the series)
# Excerpt: Description: Charcot-Marie-Tooth-Association [CMTA] National Center for Advancing Translational Sciences [NCATS] Charcot-Marie-Tooth (CMT) disease was first characterized by Jean-Martin Charcot and Pierre Marie in France and, independently, by Howard Henry Tooth in England in 1886. CMT is one of the most common inherited neurological diseases, affecting approximately 1 in 2,500 Americans. […] The most prevalent type of CMT is known as CMT1A and caused by a duplication of the PMP22 gene which leads to over-expression of this protein. PMP22 is a glycosylated intrinsic membrane protein accounting for 2-5% of the myelin protein content, and its over-expression results in demyelination and subsequently axonal loss. A pair of cellular transcription-based assays was developed in the S16 rat Schwann cell lines (Hai, M., et al., 2002) stably transfected with orthogonal reporters - firefly luciferase (Fluc) and beta-lactamase (beta-Lac) - whose expression is driven by an intronic regulatory element of the PMP22 gene (Jones, E.A., et al., 2011) to recapitulate endogenous expression of PMP22. The current assay employs Blac as a reporter of PMP22 expression. A comprehensive library of approved drugs, the NCGC Pharmaceutical Collection (Huang, R., et al., 2011), was screened in the cross-validating platform of the orthogonal reporter assays to identify drug modulators inhibitory towards PMP22 expression. A set of counter-screens was devised to address non-specific activity of the library. An ATP-dependent CellTiter-Glo assay (developed by Promega Corp) was utilized to control cell viability. In addition, biochemical Fluc enzyme assay was performed to assess direct inhibition of the Fluc enzymatic activity. References Hai, M., Muja, N., DeVries, G.H., Quarles, R.H. and Patel, P.I. Comparative analysis of Schwann cell lines as model systems for myelin gene transcription studies. J Neurosci Res, 2002. 69(4): pp 497-508 Huang, R., Southall, N., Wang, Y., Yasgar A., Shinn P., Jadhav, A. , Nguyen, D.-T. and Austin, C.P., The NCGC pharmaceutical collection: a comprehensive resource of clinically approved drugs enabling repurposing and chemical genomics. Sci Transl Med, 2011. 3(80): p. 80ps16.
# S16 Schwann cell PMP22 intronic element beta-lactamase assay The beta-Lac-expressing S16 cells were seeded in black clear-bottom 1536 well plates at between 500-750 cells/6uL in DMEM medium containing 10% FBS, w/o phenol red. After overnight incubation at 37 degree Celsius/5% C02, 23 nL of compounds or DMSO were delivered to each well using a pin tool, followed by 24h-incubation at 37 degree Celsius/5% C02. Then one microl of LiveBLAzer FRET B/G detection mix (Invitrogen) was added to each well. An EnVision plate reader (PerkinElmer) was used to detect the dual beta-Lac output composed of fluorescence at 460nm for beta-Lac expression and FRET at 535nm for cell viability. The % signal at 535 nm was scaled to a full range of DMSO and zero and then normalized using the maximum response observed in the screen as 100% activity. The % signal at 460nm was normalized to the average readings of potassium clavulanate (a positive control) - treated cells relative to DMSO-treated cells (0% Activity). The concentration-effect curves were then classified based on curve quality (r2), response magnitude and degree of measured activity.
# Potency means the concentration at half of the fitted maximal effect.
Structure (SMILES),"ratio activity, negative = inhibition",Potency
CCOC(=O)/C=C(C)/C=C/CC(C)CCCC(C)C (stereo not given),0.968%,–
CCOC(=O)c1cncn1[C@@H](C)c1ccccc1,-7.32% [at 17.1 µM],–
C[C@@H](N)[C@@H](O)c1ccc(O)c(O)c1,-9.21%,–
O=[N+]([O-])OC1CO[C@H]2C(O[N+](=O)[O-])COC12 (stereo not given in full),1.77%,–
CNC1=CN(O)C(c2ccccc2)=c2cc(Cl)ccc2=N1,1.18%,–
C[C@]12O[C@H](C[C@]1(O)CO)n1c3ccccc3c3c4c(c5c6ccccc6n2c5c31)CNC4=O,–,7.07 µM (active)
CC(Cc1ccccc1)N(C)C (stereo not given),3.87%,–
CCCN1CCCC2Cc3nc(N)ncc3CC21 (stereo not given),0.38%,–
COC(C(=O)C(O)C(C)O)C1Cc2cc3cc(OC4CC(OC5CC(O)C(OC)C(C)O5)C(OC(C)=O)C(C)O4)c(C)c(O)c3c(O)c2C(=O)C1OC1CC(OC2CC(OC3CC(C)(O)C(OC(C)=O)C(C)O3)C(O)C(C)O2)C(O)C(C)O1 (stereo not given),–,0.0794 µM (active)
O=C1CC2OCC=C3CN4CC[C@]56c7ccccc7N1C5C2[C@H]3C[C@H]46 (stereo not given in full),2.99%,–
COC(=O)C1C(OC(=O)c2ccccc2)CC2CCC1N2C (stereo not given),2%,–
CC[C@]1([C@H]2O[C@@H]([C@@H]3O[C@](O)(CO)[C@@H](C)C[C@H]3C)C[C@H]2C)CC[C@@H]([C@]2(C)CC[C@@]3(C[C@@H](O)[C@@H](C)[C@@H]([C@H](C)[C@H](OC)[C@H](C)C(=O)O)O3)O2)O1,–,0.562 µM (active)
Cc1ccc2c(c1)[C@@H]1CN(C)CC[C@H]1N2,4.44%,–
Nc1nc(O)c(-c2ccccc2)o1,3.42%,–
COc1ccc2c3c1O[C@H]1[C@@H](O)C=C[C@H]4C(C2)NCCC341 (stereo not given in full),13.6%,–
C=CC[C@]1(O)CCC2C3CCC4=CCCCC4C3CCC21C (stereo not given in full),-21.7%,–
[S]=[Sb][S][Sb]=[S],0.587%,–
NC(C(=O)O)[C@@H]1CC(Cl)=NO1 (stereo not given in full),–,19.9 µM (active)
C[C@H](CCCC(C)(C)O)[C@H]1CC[C@H]2[C@@H]3CC=C4C[C@@H](O)CC[C@]4(C)[C@H]3CC[C@]12C,1.58%,–
CCCC(C)C1(CC)C(=O)NC(=S)NC1=O (stereo not given),-9.44%,–

Structure (SMILES),"ratio activity, negative = inhibition",Potency
CC(=O)Oc1ccc2c3c1OC1[C@@H](OC(C)=O)C=C[C@H]4[C@H](C2)N(C)CC[C@]314 (stereo not given in full),-3.23%,–
CC12CCC3C4CCC(=O)C(O)=C4CCC3C1CCC2OC(=O)CCC1CCCC1 (stereo not given),-0.127%,–
CC1CC[C@@]2(NC1)OC1CC3C4CC[C@@H]5CC(O)CC[C@@]5(C)C4CC[C@]3(C)C1C2C (stereo not given in full),-24.9%,–
CC(=O)[C@H]1CC[C@H]2C3CC[C@H]4C[C@H](O)CC[C@]4(C)C3CC[C@]12C (stereo not given in full),1.13%,–
CN(C)C1C(=O)C(C(N)=O)C(=O)C2(O)C(=O)C3C(=O)c4c(O)cccc4C(C)(O)C3C(O)C12 (stereo not given),-5.88%,–
CN1C2CCC1C(C(=O)O)C(OC(=O)c1ccccc1)C2 (stereo not given),0.153%,–
CC(CO)NC(=O)C1C=C2c3cccc4[nH]cc(c34)CC2N(C)C1 (stereo not given),6.15%,–
NC(Cc1ccc(Oc2cc(I)c(O)c(I)c2)c(I)c1)C(=O)O (stereo not given),1.74%,–
O=C1CC2OCC=C3CN4CCC56c7ccccc7N1C5[C@H]2[C@H]3C[C@H]46 (stereo not given in full) (tested in a mixture with another compound),-2.02%,–
C=CC[N+]1(C)CCC23c4c5ccc(O)c4O[C@H]2C(=O)CC[C@@]3(O)C1C5 (stereo not given in full),-3.93%,–
CN(C)[C@H]1C(=O)C(C(N)=O)=C(O)[C@]2(O)C(=O)C3=C(O)c4c(O)cccc4[C@@](C)(O)[C@H]3C[C@@H]12,1.37% [at 17.1 µM],–
CC(C)=O,-4.03%,–
CCC(=O)OC1(c2ccccc2)CCN(C)CC1C (stereo not given),-0.956%,–
OC[C@@H](O)[C@H]1O[C@@H]2OC(C(Cl)(Cl)Cl)O[C@H]2[C@H]1O (stereo not given in full),-8.3%,–
C[C@@H]1CC[C@H]2[C@@H](C)C(=O)O[C@@H]3OC4(C)CC[C@@H]1C32OO4 (stereo not given in full),-8.2%,–
OCC(O)[C@H]1O[C@@H]2O[C@H](C(Cl)(Cl)Cl)O[C@@H]2[C@H]1O (stereo not given in full),-4.56%,–
CCC/C=C/C=C/C(=O)OC1/C(=C/C(=O)OC)CC2CC(C(C)O)OC(=O)CC(O)CC3CC(OC(C)=O)C(C)(C)C(O)(CC4C/C(=C/C(=O)OC)CC(/C=C\C(C)(C)C1(O)O2)O4)O3 (stereo not given),-43.6% (active),–
COc1cc(-c2ccc(-[n+]3nc(-c4ccccc4)nn3-c3ccc([N+](=O)[O-])cc3)c(OC)c2)ccc1-[n+]1nc(-c2ccccc2)nn1-c1ccc([N+](=O)[O-])cc1,–,25.1 µM (active)
CC(=O)O[C@H]1C[C@H](O[C@H]2[C@@H](O)CC(O[C@H]3[C@@H](O)C[C@H](O[C@H]4CC[C@@]5(C)[C@H](CC[C@@H]6[C@@H]5CC[C@]5(C)[C@@H](C7=CC(=O)OC7)CC[C@]65O)C4)O[C@@H]3C)O[C@@H]2C)O[C@H](C)[C@H]1O[C@@H]1O[C@H](CO)[C@@H](O)[C@H](O)[C@H]1O (stereo not given in full),1.46%,–
C[C@H](N)Cc1ccccc1,7.29%,–
